FLuc inh: firefly luciferase inhibition | P08659 | purified firefly luciferase, luminescence, 8 min | Potency, µM (titrated, usually from 57.1 µM), without a hit: at the highest dose activity change, negative = inhibition, actives largely listed as inhibitors | 72,000 compounds, 2.2% hits | AID 411; also: potency is read from the fitted curve at half-maximal effect; % is scaled to controls: 0 for no effect and ±100 for the full control effect; nearly all actives have a fitted effect of over 40% in size
Target sequence (P08659 whole entry, looked up): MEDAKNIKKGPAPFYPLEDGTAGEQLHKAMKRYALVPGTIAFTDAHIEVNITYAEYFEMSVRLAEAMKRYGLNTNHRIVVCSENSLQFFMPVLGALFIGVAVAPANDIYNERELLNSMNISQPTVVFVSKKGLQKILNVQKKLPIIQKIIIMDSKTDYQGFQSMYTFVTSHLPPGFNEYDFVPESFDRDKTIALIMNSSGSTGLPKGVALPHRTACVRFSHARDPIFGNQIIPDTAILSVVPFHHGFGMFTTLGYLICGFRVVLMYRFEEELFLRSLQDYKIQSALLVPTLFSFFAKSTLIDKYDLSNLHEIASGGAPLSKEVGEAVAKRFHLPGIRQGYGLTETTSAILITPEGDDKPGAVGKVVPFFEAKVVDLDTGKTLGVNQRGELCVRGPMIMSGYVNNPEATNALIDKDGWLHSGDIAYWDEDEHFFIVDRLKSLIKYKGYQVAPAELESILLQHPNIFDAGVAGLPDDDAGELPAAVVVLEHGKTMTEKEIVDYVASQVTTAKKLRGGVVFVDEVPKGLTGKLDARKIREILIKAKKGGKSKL
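Inhibition of light generation by firefly luciferase from ATP and luciferin was profiled with concentration-response curves per sample, ATP held at 10 uM within the enzyme's linear range. Plates were read by luminescence after an 8-minute ambient incubation.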
p53ts 39C tox: cytotoxicity in p53ts cells at nonpermissive temperature. H1299-p53A138V viability at 39C, ATP luminescence, 24 h. AID 902. 130,000 compounds, 1.5% hits. Potency, µM (highest dose often 46.1 µM), inactives show at the top dose activity change, negative = cell killing, hits mostly cytotoxic; also: potency is read from the fitted curve at half-maximal effect; % is scaled to controls: 0 for no effect and ±100 for the full control effect; nearly all actives have a fitted effect of over 55% in size
Imprint erasure: genomic imprint erasure induction | mouse ES Peg3-LacZ reporter, beta-gal luminescence, 40 h | Potency, µM (series often up to 60.7 µM), for the others: at the top dose activity change, positive = activation, usual class: activators | 110,000 compounds, 0.02% hits | AID 1948; also: potency is read from the fitted curve at half-maximal effect
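Readout: BetaGlo luminescence (5 min, room temp) for LacZ from the normally silent maternal Peg3 allele in female Peg3LacZ-Neo ES cells. Cells 300/well, 40 h, 37C, 5% CO2. Data normalized per plate to negative controls.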
IMPase cell inh: cell-permeable inhibitors of inositol monophosphatase (IMPase); P97697; CHO-M1 cells, IP1 accumulation, HTRF TR-FRET ratio; inhibition (IP1 accumulation), % at 46.1 µM; 120,000 tested, under 10 active; active = well fitted curve in the direction sought with a large enough effect in the signal ratio, not every such curve was filed as active; inconclusive = small, poorly fitted or top-dose-only effect, or a change in a side signal; inactive = no such curve, though single readings can be large or run the other way; the % refers to the signal ratio;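 also: cells stimulated with carbachol in lithium chloride buffer; plate controls were DMSO basal wells for no effect and reference inhibitor wells for full effect; higher means more IMPase inhibition seen as more IP1 and lower FRET ratio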
Target sequence (P97697 whole entry, looked up): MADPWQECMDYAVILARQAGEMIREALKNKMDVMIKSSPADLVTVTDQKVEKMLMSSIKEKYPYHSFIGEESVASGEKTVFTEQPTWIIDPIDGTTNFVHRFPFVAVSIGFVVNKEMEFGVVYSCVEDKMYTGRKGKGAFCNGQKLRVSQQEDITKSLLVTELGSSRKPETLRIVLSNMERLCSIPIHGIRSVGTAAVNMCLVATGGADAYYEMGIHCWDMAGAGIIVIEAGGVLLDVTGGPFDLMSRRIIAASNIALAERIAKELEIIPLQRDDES
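CHO-M1 cells (CHO stably expressing M1 receptor), compound up to 46 uM final, stimulated with carbachol (50 uM as added) in buffer with 50mM LiCl, pH 7.4, 30 min at 37C. Cytosolic IP1 read by TR-FRET; AC50 from Hill fits.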
p53ts 32C kill: p53ts cell cytotoxicity, permissive temperature | H1299-p53A138V at 32C, ATP luminescence viability, 24 h | Potency, µM (titrated, usually from 46.1 µM), for inactives: at the top dose activity change, negative = cytotoxicity, most hits filed as cytotoxic | 130,000 compounds, 0.93% hits | AID 924;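 also: potency is read from the fitted curve at half-maximal effect; 0% = DMSO and -100% = full killing by reference compound; nearly all actives have a fitted effect of over 55% in size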
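H1299-p53 A138V cells (temperature-sensitive p53) exposed 24 h to up to 46 uM compound at 32C, where p53 is wild-type in conformation. Viability read as ATP luminescence and normalised to DMSO and 100 uM tamoxifen. AC50 fitted with the Hill equation.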
IkB sig inh: inhibitors of IkB signaling in ABC-DLBCL cells; Potency, µM (doses to about 57.1 µM), for the others: top-dose IkBa stabilization activation; ABC-DLBCL IkBa-CBG/CBR dual luciferase ratio, 4 h; response scale: scaled: untreated 0%, proteasome inhibitor 100%; 110,000 compounds, 0.04% hits; active = well fitted curve in the direction sought with a large enough effect in the signal ratio, not every such curve was filed as active; inconclusive = small, poorly fitted or top-dose-only effect, or a change in a side signal; the % refers to the signal ratio;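 also: potency is read from the fitted curve at half-maximal effect; the direction sought is a rising ratio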
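Luminescence ratio of IκBα-fused green versus native red beetle luciferase in OCI-Ly3 cells, 4 h post-doxycycline with compound; red signal alone, scaled from basal (0%) to zero light (-100%), flagged nonspecific or cytotoxic effects.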
Starred values were filed as active, the others as inactive; ? = inconclusive; . = no result given; ! = not confirmed by another sample; [ ] = dose if it differs, or a comment. The sample as a whole holds a higher share of hits than the screen did. Unless noted, calls follow the shape of the dose curve; as a rule, active = well fitted curve in the direction sought with a large enough effect; inconclusive = small, poorly fitted or top-dose-only effect, or another doubt; inactive = no such curve, though single readings can be large; an effect the other way counts as inactive or inconclusive.

SMILES	FLuc inh	p53ts 39C tox	Imprint erasure	IMPase cell inh	p53ts 32C kill	IkB sig inh
NC(N)=Nc1ccc2[nH]c3c(c2c1)C[C@]1(O)[C@@H]2Cc4ccc(O)c5c4[C@]1(CCN2CC1CC1)[C@H]3O5	7%	25µM*	.	20	13µM*	0%
FC(F)(F)c1ccc2c(c1)N(CCCN1CCN(CCCl)CC1)c1ccccc1S2	.	.	.	18	.	.
CC(=O)c1cccc(NC(=O)c2cc3c(s2)-c2c(C)cccc2OC3)c1	.	5µM*	-16%[10.9 µM]	.	10µM*	?
CC(C)(C)c1ccc(C(=O)Nc2ccc3nc(SCC(=O)N4CCCC4)sc3c2)cc1	.	3.2µM*	-14%[10.9 µM]	.	13µM*	?
O=CN1C[C@H]2C[C@@H](C1)c1cccc(=O)n1C2	1%[11.4 µM]	.	.	.	.	0%[11.4 µM]
Cc1ccc(Cl)cc1Nc1nn2c(=O)c3ccc(C(=O)NCc4cccs4)cc3nc2s1	.	16µM*	-20%[10.9 µM]	.	13µM*	1%
COc1cc(CC2C(=O)N(C)C(=O)N(C)C2=O)ccc1OCc1ccccc1	-8%	3%	-13%	7	-4%	2%
O=S(=O)(NCCO)c1cc[c]([Sb](=[O])([OH])[OH])cc1	-1%[11.4 µM]	17%[9.22 µM]	.	.	14%[9.22 µM]	0%[11.4 µM]
NNC(=O)c1ccc(O)cc1	13µM*	-10%	-2%	3	-23%	?
COc1ccccc1NC(=O)c1oc2ccccc2c1NC(=O)c1ccccc1C(F)(F)F	.	16µM*	-24%[10.9 µM]	.	?	3%
Cc1nnc(NC(=O)c2cccn(Cc3cccc(Cl)c3)c2=O)s1	.	2%	-19%[10.9 µM]	.	-2%	0%
CC1=CC(=O)c2c(O)cccc2C1=O	.	10µM*	-36%	23	6.3µM*	.
C=C1C/C(=C\C)C(=O)O[C@@H]2CCN3CC=C(COC(=O)[C@]1(C)O)[C@H]23	2%[11.4 µM]	.	.	.	.	2%[11.4 µM]
CC[C@]1(O)CC(O[C@@H]2CC(N(C)C)C(O)C(C)O2)c2c(cc3c(c2O)C(=O)c2c(O)cccc2C3=O)C1C(=O)OC (stereo partly specified)	.	?	-41%	.	-17%	.
C[C@H]1C(=O)O[C@H]2CCN3CC=C(COC(=O)[C@](C)(O)[C@@]1(C)O)[C@H]23	-3%[11.4 µM]	.	.	.	.	1%[11.4 µM]
NC(=NCCC[C@@H](N)C(=O)O)N[N+](=O)[O-]	-9%	.	.	.	.	10%
Cc1ccccc1C(=O)Nc1ccc2nc(SCC(=O)N(C)c3ccccc3)sc2c1	.	?	-10%[10.9 µM]	.	-13%	?
CC(=O)OC1C[C@@]2(C)C(c3ccoc3)C[C@H]3O[C@@]32[C@@]2(C)C(=O)C(O)=C3C(C)(C)C(=O)C=C[C@]3(C)C12 (stereo partly specified)	.	?	-30%	.	1.6µM*	.
[O-]/[N+](=C/c1cccnc1)c1ccc(Br)cc1	10µM*	-10%	-23%	10	-24%	?
CC[C@H]1CN2CC[C@@H]1C[C@@H]2[C@H](O)c1ccnc2ccccc12	2%[11.4 µM]	.	.	.	.	1%[11.4 µM]
CN[C@H]1[C@H]2[C@H]3CCN2C[C@@H]1O3	1%[11.4 µM]	.	.	.	.	-1%[11.4 µM]
CCCOc1ccc2[nH]cc(C3=CCNCC3)c2n1	13µM*	-9%	-20%	-1	-4%	1%
Cn1ncnc2c(=O)n(C)c(=O)nc1-2	0%	5µM*	-34%	5	0.79µM*	?
OC[C@H]1CCCN2CCCC[C@@H]12	-1%[11.4 µM]	.	.	.	.	-1%[11.4 µM]
CCCCOc1ccc(CN2C(=O)C(=O)c3cc(C)ccc32)cc1OC	.	10µM*	-34%[10.9 µM]	.	12%	3%
SMILES	FLuc inh	p53ts 39C tox	Imprint erasure	IMPase cell inh	p53ts 32C kill	IkB sig inh
COc1cccc(NC(=O)c2ccc3c(=O)n4nc(Nc5ccccc5OC)sc4nc3c2)c1	.	?	-43%[10.9 µM]	.	-10%	?
CN1CCN(c2ccc([N+](=O)[O-])c3[nH]o[n+](=O)c23)CC1	-10%[11.4 µM]	-21%[9.22 µM]	.	.	?	?
CC(C)[C@@]1(NC(=O)[C@@H]2C[C@H]3c4cccc5[nH]cc(c45)C[C@@H]3N(C)C2)O[C@@]2(O)[C@H]3CCCN3C(=O)[C@@H](Cc3ccccc3)N2C1=O	2%[11.4 µM]	.	.	.	.	1%[11.4 µM]
Nc1ccccc1C(=O)OCCOc1ccccc1	13µM*	6%	-52%	-6	-14%	15%
CN(C)c1ccc(N)cc1	.	32µM*	-17%	.	-2%[1.84 µM]	?
C[C@@H]1[C@H]2C=C[C@@H]1[C@@H](c1c3ccc(=O)c(O)c-3oc3c(O)c(O)ccc13)[C@@H]2C(=O)O	-4%[11.4 µM]	2%[9.22 µM]	.	.	6%[9.22 µM]	-1%[11.4 µM]
O=C1C(Cl)=C(Cl)C(=O)C(Cl)=C1Cl	.	?	-50%	.	5µM*	?
Oc1ccc2c3c1O[C@H]1c4[nH]c5ccccc5c4C[C@@]4(O)C(C2)N(CC2CC2)CCC314 (stereo partly specified)	.	.	-8%	.	.	.
Cc1ccc(Cl)cc1NC(=O)NCc1cccn1Cc1ccc(F)cc1	.	10µM*	-1%[10.9 µM]	.	?	-2%
Cc1ccc(C2(O)CC(C)N(C)CC2C)cc1 (stereo unspecified)	5%	5%	-13%	4	-1%	-1%
COC(=O)C[C@]1(C(=O)OC)CN(C#N)N(c2ccc(Cl)cc2)C12c1ccccc1-c1ccccc12	.	?	.	7	6.3µM*	.
CCOc1ccc(Br)c(C2(O)CC(C)N(C)CC2C)c1 (stereo unspecified)	25µM*	-30%	-79%	6	?	?
CC[C@@]1(O)CC(O)c2c(cc3c(c2O)C(=O)c2c(O)ccc(O)c2C3=O)C1C(=O)OC (stereo partly specified)	.	13µM*	-14%	.	?	.
COc1cccc(-c2cc(C(=O)Nc3cnn(Cc4ccc(Cl)cc4Cl)c3)no2)c1	.	10µM*	-7%[10.9 µM]	.	?	4%
CC(C)C[C@H]1C(=O)N2CCC[C@@H]2[C@]2(O)O[C@](NC(=O)[C@H]3C=C4c5cccc6[nH]cc(c56)C[C@H]4N(C)C3)(C(C)C)C(=O)N12	-4%[11.4 µM]	.	.	.	.	2%[11.4 µM]
OCCN1CCN(CCCN2c3ccccc3Sc3ccc(C(F)(F)F)cc32)CC1	-1%[25.5 µM]	13µM*!	-34%	2[20.6 µM]	?	-1%[25.6 µM]
CCn1cnc2c(Nc3cccc(Cl)c3)nc(N[C@@H]3CCCC[C@H]3N)nc21	0%	13µM*	.	6	10µM*	?
NCCCNCCCCNCCCNC(=O)Cc1ccc(O)cc1	.	.	-5%[10.9 µM]	.	.	.
C=C(C)CN1CC[C@@]23c4c5ccc(O)c4O[C@H]2c2[nH]c4ccccc4c2C[C@]3(O)[C@@H]1C5	-1%	32µM*	-11%	-3	?	?
CC[C@@]12CCCN3CC[C@@]4(c5ccc(OC)c(O)c5N(C(C)=O)[C@H]4CC1)[C@H]32	3%[11.4 µM]	.	.	.	.	-2%[11.4 µM]
Cc1ccc2oc(-c3ccc(Cl)cc3)c(O)c(=O)c2c1	.	?	-12%[10.9 µM]	-3	-18%	5µM*
